Laboratory results: PubChem BioAssay (NCATS)
Active and inactive are the calls of the source. The call rests on the fitted dose curve; in most records, active means well fitted activation curve with a large enough effect; inconclusive means small, poorly fitted or top-dose-only effect; inactive means flat fitted curve, though single readings scatter.

Assay: Confirmation and Secondary Assay for Modulators of Hemoglobin Beta Chain Splicing at IVS2 654 locus (AID 910);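 further: HeLa cells stably carrying EGFP split by mutant beta-globin IVS2-654 intron; % of control where 0% means no effect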
Settings: HeLa EGFP-654 splicing reporter, GFP fluorescence, 48 h; series mostly up to 46.1 µM; activation (splicing correction): at the top concentration
Source text: NIH Chemical Genomics Center [NCGC] NIH Molecular Libraries Screening Centers Network [MLSCN] MLSCN Grant: 1 X01 MH080684-01 PI Name: Dr. Ryszard Kole NCGC Assay Overview: Modulation of Alternative Splicing as Therapy Abnormal splicing is associated with a number of diseases, including cancer and genetic diseases such as cystic fibrosis, muscular dystrophy and beta-thalassemia. Alteration of disease associated splicing patterns provides a promising target for treatment. […] Mutations in the second intron of the b-globin gene at positions 654 or 705 are clinically relevant and cause mis-splicing which results in an out of frame gene product. […] EGFP-654 HeLa Cells as screen system. HeLa cell lines were stably transfected with a construct in which the EGFP (enhanced green fluorescent protein) cDNA was interrupted by the second intron of the beta-globin gene (IVS2-654). The ISV2 intron contains mutations which cause mis-splicing of EGFP and premature termination of EGFP which results in a nonfluorescent protein product. […] Expression of the transgene was driven by the CMV promoter. We concluded that a low molecular weight compound, which restored correct splicing of intron 2 would also generate functional EGFP protein, resulting in a fluorescent signal. Thus, the HeLa cells that express the EGFP-654 construct can be used for high throughput screening of a chemical library.
NCGC Assay Protocol Summary: Confirmatory Screening. Freshly thawed HeLa EGFP-654 cells were seeded in 5 ul of optimem media (Invitrogen) containing 2 % fetal calf serum (Hyclone) and 1x penicillin/streptomycin (Invitrogen) at a concentration of 500 cells per well in 1536-well plates. Cells were incubated overnight at 37C in 5% CO2. The next day, cells were treated with DMSO, 500 nM antisense ISV2 654 PNA control oligo, or library compound and allowed to grow at 37C in 5% CO2 for 2 days. The PNA oligo blocked the mutation site in the intron and allowed proper (wild type) splicing to occur, resulting in full length EGFP expression and also allowed for optimization of the assay parameters. Plates were read in the Acumen Explorer (TTP Labtech) using 488 nm laser excitation and 500-520 nm emission PMT filter in a 1 x 8 uM capture mode. Fluorescnet objects ranging in size from 5 to 250 uM were measured and the total peak GFP intensity for each well was used for data analysis. Keywords: Thalassemia, beta-thalassemia, beta-globin, EGFP, ISV2 654, ISV2 705, SSO, PNA, antisense, splicing, MLSMR, MLSCN, NIH Roadmap, qHTS, NCGC

| Compound | activation (splicing correction) |
| --- | --- |
| CCCCCCCCCc1ccc(O)cc1 | 1.95% [at 38.3 µM] (inactive) |
| O=C1C=C2C=CC3C[C@@]2(O1)C1CCCCN31 (stereo not given in full) | 13.1% (inactive) |
| COC(=O)NC(=S)Nc1ccccc1NC(=S)NC(=O)OC | -0.0152% [at 38.3 µM] (inactive) |
| COc1nc(NC(C)C)nc(NC(C)C)n1 | -0.75% [at 38.3 µM] (inactive) |
| COc1c2c(cc3c1OCO3)C13C=CC(OC)CC1N(C2)CC3O (stereo not given) | 6.07% (inactive) |
| C[C@@]12CCC3C(CCC4=CC(=O)CC[C@]43C)C1CCC2O (stereo not given in full) | -1.71% [at 38.3 µM] (inactive) |
| CC1(C)C(O)CC(O)[C@]2(C)C1CC(O)[C@]1(C)C2CC[C@@]2(C)C(c3ccoc3)OC(=O)C3O[C@]312 (stereo not given in full) | 3.95% (inactive) |
| O=C(O)COc1cc(Cl)c(Cl)cc1Cl | 0.881% [at 38.3 µM] (inactive) |
| CC1O[C@@H](OC2CC(O)[C@@]3(CO)C4C(O)C[C@@]5(C)C(C6=CC(=O)OC6)CC[C@]5(O)C4CC[C@]3(O)C2)C(O)C(O)C1O (stereo not given in full) | -4.62% (inactive) |
| COC(=O)COc1ccc(Cl)cc1Cl | 1.46% [at 38.3 µM] (inactive) |
| CCCCOC(=O)c1ccccc1C(=O)OCCCC | -0.502% [at 38.3 µM] (inactive) |
| CC(C)c1cc2c(c(O)c1O)[C@]1(C(=O)O)CCCC(C)(C)C1CC2 (stereo not given in full) | 14.3% (inactive) |
| COc1cc(OC)c2c(c1)OC(c1ccc(OC)c(OC)c1)C(O)C2 (stereo not given) | 5.68% (inactive) |
| O=C1NC(=O)C(=O)C(=O)N1 | 0.444% [at 38.3 µM] (inactive) |
| C=C1C2CC[C@@]3(C)C(c4ccoc4)OC(=O)C[C@@]13OC1CC(=O)C(C)(C)C(C(OC(C)=O)C(=O)OC)[C@@]12C (stereo not given in full) | 1.27% (inactive) |
| CC1(C)C(O)CC(O)[C@]2(C)C1CC(=O)[C@]1(C)C2CC[C@@]2(C)C(c3ccoc3)OC(=O)C3OC321 (stereo not given in full) | 8.84% (inactive) |
| ClC1=C(Cl)C2(Cl)C3C(Cl)C=CC3C1(Cl)C2(Cl)Cl (stereo not given) | -2.07% [at 38.3 µM] (inactive) |
| O=c1cccc2n1CC1CC2CN2CCCCC12 (stereo not given) | -0.289% [at 38.3 µM] (inactive) |
| CCC(C)C1O[C@]2(C=CC1C)CC1CC(C/C=C(\C)[C@H](OC3CC(OC)C(O[C@H]4CC(OC)[C@@H](O)C(C)O4)C(C)O3)[C@@H](C)/C=C/C=C3\COC4C(O)C(C)=C[C@H](C(=O)O1)[C@@]34O)O2 (stereo not given in full) | 0.108% (inactive) |
| CC(=O)OC1CCC23C(=O)OC45CCC(C6=CC(=O)OC6)C4(C)CCC2C5CCC3(O)C1 (stereo not given) | -5.45% (inactive) |

| Compound | activation (splicing correction) |
| --- | --- |
| CCC(C)C(=O)c1c(O)c(C)c2oc3c(C)c(O)c(C(=O)C(C)CC)c(O)c3c2c1O (stereo not given) | -2.12% [at 38.3 µM] (inactive) |
| C[C@@]12CCC(Cl)C[C@H]1CCC1C2CC[C@]2(C)C(=O)CCC12 (stereo not given in full) | -1.3% [at 38.3 µM] (inactive) |
| CC(=O)CC1CCCCN1 (stereo not given) | 0.291% [at 38.3 µM] (inactive) |
| C#CCOS(=O)OC1CCCCC1Oc1ccc(C(C)(C)C)cc1 (stereo not given) | -1.04% [at 38.3 µM] (inactive) |
| C/C=C/c1ccc2c(c1)OCO2 | -0.205% [at 38.3 µM] (inactive) |
| COc1cc2c(cc1O)CCNC2C (stereo not given) | 16.6% (inactive) |
| CCC1CN2CCC1CC2C(O)c1ccnc2ccc(OC)cc12 (stereo not given) | 0.454% (inactive) |
| COc1cc2c(cc1-c1cc3cc4ccoc4cc3oc1=O)OCO2 | -0.726% (inactive) |
| CNC(=O)CSP(=S)(OC)OC | 1.12% [at 38.3 µM] (inactive) |
| CC(N)[C@H](O)c1ccccc1 (stereo not given in full) | -0.502% [at 38.3 µM] (inactive) |
| CCC(C)C(=O)OC1C(O)C2C(CN3CC(C)CCC3[C@]2(C)O)C2C[C@]34O[C@@]5(O)C(OC(=O)C(C)(O)CC)CCC3(C)C5C(OC(C)=O)C(OC(C)=O)C4[C@@]21O (stereo not given in full) | 1.18% (inactive) |
| O=S1OCC2C(CO1)C1(Cl)C(Cl)=C(Cl)C2(Cl)C1(Cl)Cl (stereo not given) | 2.33% [at 38.3 µM] (inactive) |
| CC([C@H](O)c1ccccc1)N(C)C (stereo not given in full) | 0.0769% [at 38.3 µM] (inactive) |
| COc1cc2occc2c2oc(=O)ccc12 | -1.01% [at 38.3 µM] (inactive) |
| COc1cc(C2c3cc4c(c(O)c3CC3COC(=O)C32)OCO4)cc(OC)c1OC (stereo not given) | 0.707% [at 38.3 µM] (inactive) |
| CNC(=O)Oc1ccccc1OC(C)C | 1.87% [at 38.3 µM] (inactive) |
| CC1=C2CCC3C4CCC(=O)[C@@]4(C)CCC3[C@]2(C)CCC1=O (stereo not given in full) | 0.252% (inactive) |
| CC(=O)OC1CC2C(C)(C)C(=O)C=C[C@]2(C)C2CC[C@]3(C)C(=CC(=O)OC3c3ccoc3)[C@]12C (stereo not given in full) | -5.87% (inactive) |
| O=C1CCCC2C3CC(CN12)C1CCCCN1C3 (stereo not given) | 3.01% [at 38.3 µM] (inactive) |
| COC(=O)COc1cc(Cl)c(Cl)cc1Cl | 0.133% [at 38.3 µM] (inactive) |
